Measured values: PubChem BioAssay (NCI)
This is part of a sample that, as a whole, favours compounds with a hit. Of some 79,000 tested, about 15% had one in any assay. Activity calls are given as the source filed them. Rule as the data show it: active = growth inhibition above about 70%; inactive = the rest.

Tests used:
[1] = NCI Yeast Anticancer Drug Screen. Data for the mec2-1 strain (AID 157); details: S. cerevisiae mec2-1 strain, hits give high values
Outline: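 Cells of the genetically defined mec2-1 yeast strain are incubated with test compound. Inhibition of growth is calculated against vehicle-treated controls.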

[2] = NCI Yeast Anticancer Drug Screen. Data for the rad14 strain (AID 159);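 also: 0% = growth of vehicle-treated control cultures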; details: S. cerevisiae rad14 strain growth inhibition, hits give high values
Outline: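 Screen for anticancer potential: a yeast strain altered in DNA damage repair is grown with compound, and reduced growth is quantified against vehicle controls.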

[3] = NCI Yeast Anticancer Drug Screen. Data for the sgs1 mgt1 strain (AID 161);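 also: 0% = growth of cultures given vehicle only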; details: S. cerevisiae sgs1 mgt1 strain, hits give high values
Outline: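 Test agents were incubated with a DNA-repair-mutant yeast strain. Growth was then read and compared against vehicle-treated controls.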

[4] = NCI Yeast Anticancer Drug Screen. Data for the CLN2oe strain (AID 163);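 also: 0% = growth of vehicle-only control cultures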; details: S. cerevisiae CLN2oe strain, hits give high values
Outline: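 Strain altered in cell-cycle control, incubated with compound; growth compared to solvent-treated controls.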

[5] = NCI Yeast Anticancer Drug Screen. Data for the cln2 rad14 strain (AID 165);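 also: 0% = growth equal to vehicle treated cultures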; details: S. cerevisiae cln2 rad14 strain, hits give high values
Outline: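 The screen exposed genetically defined yeast (cln2 rad14) to test compounds and scored growth inhibition relative to vehicle-treated controls.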

[6] = NCI Yeast Anticancer Drug Screen. Data for the bub3 strain (AID 167); details: S. cerevisiae bub3 mutant strain, hits give high values
Outline: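 Screening used yeast with an engineered genetic alteration affecting cell cycle control. Compound-exposed cultures were compared with vehicle cultures, and reduced growth was taken as inhibition.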

[7] = NCI Yeast Anticancer Drug Screen. Data for the sgs1 strain (AID 173);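 also: 0% = growth of vehicle-only control cultures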; details: S. cerevisiae sgs1 mutant, hits give high values
Outline: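 Inhibition of yeast growth served as the measure. The mutant strain was treated with each compound, and growth was normalised to cultures receiving vehicle alone.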

[8] = NCI Yeast Anticancer Drug Screen. Data for the mlh1 rad18 strain (AID 175); details: S. cerevisiae mlh1 rad18 strain growth inhibition, hits give high values
Outline: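 Compound-treated yeast growth, normalised to vehicle controls. Strain bears defined DNA repair mutations.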

[9] = NCI Yeast Anticancer Drug Screen. Data for the rad18 strain (AID 177); details: S. cerevisiae rad18 mutant growth inhibition, hits give high values
Outline: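 Inhibition values reflect reduced yeast growth compared with vehicle-treated controls, using a strain engineered with a DNA damage repair defect.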

[10] = NCI Yeast Anticancer Drug Screen. Data for the rad52 strain (AID 147);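 also: 0% = growth of vehicle-treated control cultures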; details: S. cerevisiae rad52 mutant growth inhibition, hits give high values
Outline: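 Genetically altered yeast (DNA damage repair defect) treated with compound; inhibition calculated relative to vehicle.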

[11] = NCI Yeast Anticancer Drug Screen. Data for the wt1 strain (AID 149);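 also: 0% = growth of vehicle-treated wt1 cultures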; details: S. cerevisiae wt1 strain (SPY 50644) growth inhibition, hits give high values
Outline: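 Using yeast strain wt1, compound-induced growth inhibition was determined against vehicle-treated cultures.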

[12] = NCI Yeast Anticancer Drug Screen. Data for the rad50EPP+ strain (AID 151);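 also: 0% = growth of vehicle-treated control cultures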; details: S. cerevisiae rad50 mutant strain, hits give high values
Outline: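 Strain rad50EPP+; compound exposure; % growth inhibition vs vehicle.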

[13] = NCI Yeast Anticancer Drug Screen. Data for the rad50 strain (AID 155);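 also: 0% = growth of vehicle-only cultures of the same strain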; details: S. cerevisiae rad50 strain growth inhibition, hits give high values
Outline: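 Relative growth inhibition (compound vs vehicle) was measured in yeast with a defined repair-gene alteration.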

[14] = NCI Yeast Anticancer Drug Screen. Data for the mlh1 strain (AID 171);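 also: 0% = growth of vehicle-treated control cultures of the same strain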; details: S. cerevisiae mlh1 strain growth inhibition, hits give high values
Outline: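 Yeast screen: mutant strain plus compound, growth scored against vehicle control wells.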

[15] = NCI Yeast Anticancer Drug Screen. Data for the wt2 strain (AID 169);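 also: 0% = growth of vehicle-treated yeast cultures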; details: S. cerevisiae wt2 strain growth inhibition, hits give high values
Outline: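 Steps: yeast strain treated with compound; growth recorded; inhibition calculated relative to cultures given vehicle alone.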

[16] = at 5.0 µM (retest, dose inferred, filed as 0.5)
[17] = at 50.0 µM (retest, dose inferred, filed as 5.0)

Measured: growth inhibition

CCCCC(CC)C(=O)Oc1ccc(C(=O)c2ccccc2)c(O)c1 (centres undefined)
active: [1]; at 100.0 µM 98% | [2]; at 100.0 µM 97% | [3]; [17] 91% | [3]; at 50.0 µM 82% | [4]; at 100.0 µM 97% | [5]; [17] 88% | [6]; [17] 89% | [6]; at 50.0 µM 73% | [6]; at 100.0 µM 98% | [7]; at 100.0 µM 97% | [8]; [17] 77% | [9]; at 100.0 µM 97%
inactive: [2]; at 1.2 µM -5% | [2]; at 3.7 µM -6% | [2]; at 11.0 µM -8% | [2]; at 33.0 µM 29% | [3]; [16] -32% | [4]; at 1.2 µM 0% | [4]; at 3.7 µM 17% | [4]; at 11.0 µM 19% | [4]; at 33.0 µM 50% | [5]; [16] 48% | [5]; at 50.0 µM 65% | [6]; at 1.2 µM 21% | [6]; at 3.7 µM 27% | [6]; [16] -1% | [6]; at 11.0 µM 32% | [6]; at 33.0 µM 69% | [7]; at 1.2 µM 10% | [7]; at 3.7 µM 9% | [7]; at 11.0 µM 20% | [7]; at 33.0 µM 63% | [8]; [16] 38% | [8]; at 50.0 µM 69.3% | [9]; at 1.2 µM -4% | [9]; at 3.7 µM 0% | [9]; at 11.0 µM 17% | [9]; at 33.0 µM 53%

CC(C)(O)c1ccccc1C(c1ccccc1)c1ccccc1
active: [13]; [17] 85% | [3]; [17] 88% | [5]; [17] 80% | [6]; [17] 86% | [8]; [17] 92%
inactive: [10]; at 1.2 µM 0% | [10]; at 3.7 µM -3% | [10]; at 11.0 µM 9% | [10]; at 33.0 µM 3% | [10]; at 100.0 µM 8% | [11]; at 1.2 µM 0% | [11]; at 3.7 µM -1% | [11]; at 11.0 µM 5% | [11]; at 33.0 µM -3% | [11]; at 100.0 µM 4% | [12]; at 1.2 µM -5% | [12]; at 3.7 µM -4% | [12]; at 11.0 µM 5% | [12]; at 33.0 µM -1% | [12]; at 100.0 µM 4% | [13]; at 1.2 µM -2% | [13]; at 3.7 µM 3% | [13]; [16] 53% | [13]; at 11.0 µM 4% | [13]; at 33.0 µM 6% | [13]; at 50.0 µM 18.6% | [13]; at 100.0 µM 7% | [1]; at 1.2 µM -2% | [1]; at 3.7 µM 0% | [1]; [16] -5% | [1]; at 11.0 µM -2% | [1]; at 33.0 µM 1% | [1]; [17] 42% | [1]; at 50.0 µM 9.35% | [1]; at 100.0 µM 5% | [2]; at 1.2 µM 0% | [2]; at 3.7 µM 0% | [2]; at 11.0 µM 0% | [2]; at 33.0 µM 3% | [2]; at 100.0 µM 10% | [3]; [16] 25% | [3]; at 50.0 µM 17% | [4]; at 1.2 µM 1% | [4]; at 3.7 µM -1% | [4]; at 11.0 µM 3% | [4]; at 33.0 µM 9% | [4]; at 100.0 µM 17% | [5]; [16] 17% | [5]; at 50.0 µM -1% | [6]; at 1.2 µM -2% | [6]; at 3.7 µM -2% | [6]; [16] 29% | [6]; at 11.0 µM -4% | [6]; at 33.0 µM -2% | [6]; at 50.0 µM 7.9% | [6]; at 100.0 µM 4% | [14]; at 1.2 µM -3% | [14]; at 3.7 µM -3% | [14]; at 11.0 µM -2% | [14]; at 33.0 µM 0% | [14]; at 100.0 µM 9% | [7]; at 1.2 µM -6% | [7]; at 3.7 µM 20% | [7]; at 11.0 µM -14% | [7]; at 33.0 µM -5% | [7]; at 100.0 µM 1% | [8]; [16] 59% | [8]; at 50.0 µM 10.9% | [9]; at 1.2 µM -2% | [9]; at 3.7 µM 1% | [9]; at 11.0 µM 1% | [9]; at 33.0 µM 3% | [9]; at 100.0 µM 15%

CN(C)c1ccc(N=Nc2ccccn2)cc1
active: [10]; at 33.0 µM 89% | [10]; at 100.0 µM 94% | [11]; at 33.0 µM 87% | [11]; at 100.0 µM 94% | [12]; at 100.0 µM 85% | [13]; [16] 100% | [13]; at 33.0 µM 94% | [13]; [17] 100% | [13]; at 50.0 µM 81.6% | [13]; at 100.0 µM 96% | [1]; [16] 100% | [1]; [17] 100% | [1]; at 50.0 µM 82.9% | [1]; at 100.0 µM 96% | [2]; at 33.0 µM 95% | [2]; at 100.0 µM 97% | [3]; [17] 98% | [3]; at 50.0 µM 85.6% | [4]; at 33.0 µM 77% | [4]; at 100.0 µM 88% | [5]; [17] 97% | [5]; at 50.0 µM 75.2% | [6]; at 33.0 µM 95% | [6]; [17] 97% | [6]; at 50.0 µM 87.1% | [6]; at 100.0 µM 96% | [15]; at 33.0 µM 86% | [15]; at 100.0 µM 94% | [14]; at 33.0 µM 93% | [14]; at 100.0 µM 96% | [8]; [16] 100% | [8]; [17] 100% | [8]; at 50.0 µM 83.2% | [9]; at 33.0 µM 83% | [9]; at 100.0 µM 91%
inactive: [10]; at 1.2 µM -15% | [10]; at 3.7 µM -12% | [10]; at 11.0 µM 15% | [11]; at 1.2 µM -21% | [11]; at 3.7 µM 31% | [11]; at 11.0 µM 29% | [12]; at 1.2 µM -88% | [12]; at 3.7 µM -118% | [12]; at 11.0 µM -85% | [12]; at 33.0 µM 66% | [13]; at 1.2 µM -29% | [13]; at 3.7 µM -18% | [13]; at 11.0 µM 26% | [1]; at 1.2 µM -10% | [1]; at 3.7 µM 20% | [1]; at 11.0 µM 14% | [1]; at 33.0 µM 66% | [2]; at 1.2 µM 12% | [2]; at 3.7 µM 1% | [2]; at 11.0 µM 62% | [3]; [16] -1% | [4]; at 1.2 µM 1% | [4]; at 3.7 µM -17% | [4]; at 11.0 µM 17% | [5]; [16] 41% | [6]; at 1.2 µM -3% | [6]; at 3.7 µM 15% | [6]; [16] 40% | [6]; at 11.0 µM 61% | [15]; at 1.2 µM -27% | [15]; at 3.7 µM -12% | [15]; at 11.0 µM 3% | [14]; at 1.2 µM 33% | [14]; at 3.7 µM 10% | [14]; at 11.0 µM 60% | [9]; at 1.2 µM -16% | [9]; at 3.7 µM -10% | [9]; at 11.0 µM -1%
